Inconclusive results are not listed. Active and inactive are the calls of the source. Unless noted, calls follow the shape of the dose curve; as a rule, active = well fitted curve in the direction sought with a large enough effect in the repeat runs; inconclusive = weak or mixed curves; inactive = no such curve, though single readings can be large; an effect the other way counts as inactive or inconclusive.
Tests used:
[1] = qHTS assay to identify small molecule agonists of the peroxisome proliferator-activated receptor delta (PPARd) signaling pathway - cell viability counter screen (AID 743211); also: nearly all actives have a fitted effect of over 55% in size
Summary of the method: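 Read-out: CellTiter-Glo luminescence, 30 min RT, measured in the same wells as the beta-lactamase reporter. Cells: GeneBLAzer PPAR delta UAS-bla HEK293H, 3000 cells/well, compound exposure 17 h at 37C.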

[2] = target: Peroxisome proliferator-activated receptor delta (Homo sapiens) (UniProt Q03181); test: qHTS assay to identify small molecule agonists of the peroxisome proliferator-activated receptor delta (PPARd) signaling pathway (AID 743212; calls by dose curve)
Summary of the method: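 HEK293H PPARd-bla cells; 5 h preincubation 37 C/5% CO2; compound (DMSO) 37 C; LiveBLAzer B/G FRET substrate 2 h RT; fluorescence intensity.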

[3] = qHTS assay to identify small molecule antagonists of the peroxisome proliferator-activated receptor delta (PPARd) signaling pathway - cell viability counter screen (AID 743213); also: nearly all actives have a fitted effect of over 50% in size
Summary of the method: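 Agonist-stimulated (L165041, 300 nM final) HEK293H PPARd UAS-bla cells are exposed to compounds for 17 h at 37 C, and ATP-based luminescence (CellTiter-Glo) from the same wells reports cytotoxicity.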

[4] = target: Peroxisome proliferator-activated receptor delta (Homo sapiens) (UniProt Q03181); test: qHTS assay to identify small molecule antagonists of the peroxisome proliferator-activated receptor delta (PPARd) signaling pathway (AID 743215; active = well fitted inhibition curve with a large enough effect in the signal ratio in the repeat runs, not every such curve was filed as active; the % refers to the signal ratio; also: series mostly up to about 62 µM)
Summary of the method: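 PPARd UAS-bla HEK293H cells were pre-incubated 5 h at 37 C, then given test compounds in DMSO plus agonist L165041 (300 nM final). After 17 h at 37 C, beta-lactamase FRET substrate was added; fluorescence read after 2 h at room temperature.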

[5] = qHTS assay to identify small molecule agonists of the farnesoid-X-receptor (FXR) signaling pathway - cell viability counter screen (AID 743218); also: nearly all actives have a fitted effect of over 45% in size
Summary of the method: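 FXR-UAS-bla HEK 293T cells, plated 5 h at 37 C, were exposed to compounds for 16 h at 37 C. CellTiter-Glo was then added to the same wells as the bla readout; luminescence read after 30 min at room temperature.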

[6] = qHTS assay to identify small molecule antagonists of the farnesoid-X-receptor (FXR) signaling pathway - cell viability counter screen (AID 743221; active = well fitted cell-killing curve with a large enough effect in the repeat runs, not every such curve was filed as active; also: nearly all actives have a fitted effect of over 50% in size)
Summary of the method: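 HEK 293T FXR-bla cells, 5 h pre-incubation; compound + CDCA 50 uM final, 16 h, 37 C; beta-lactamase FRET read first, then CellTiter-Glo luminescence, 30 min RT.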

[7] = target: Vitamin D3 receptor (Homo sapiens) (UniProt P11473); test: qHTS assay to identify small molecule agonists of the vitamin D receptor (VDR) signaling pathway (AID 743222; calls by dose curve)
Summary of the method: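 VDR-bla cells were plated 4 h at 37C/5% CO2, then exposed to compounds in DMSO for 16 h. After LiveBLAzer B/G FRET substrate addition and 2 h at room temperature, beta-lactamase reporter fluorescence was read.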

[8] = qHTS assay to identify small molecule agonists of the vitamin D receptor (VDR) signaling pathway - cell viability counter screen (AID 743224); also: series mostly up to about 63 µM; nearly all actives have a fitted effect of over 50% in size
Summary of the method: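 VDR-bla cells were preincubated 4 h at 37C/5% CO2, then exposed to compounds for 16 h. After the 2 h room-temperature bla FRET read, CellTiter-Glo was added to the same wells and luminescence read after 30 min.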

[9] = qHTS assay to identify small molecule antagonists of the vitamin D receptor (VDR) signaling pathway - cell viability counter screen (AID 743225); also: nearly all actives have a fitted effect of over 50% in size
Summary of the method: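 Viability counter screen run in the same wells as the beta-lactamase reporter assay: HEK 293T VDR-UAS-bla cells, 16 h compound exposure at 37C with 3 nM (final) 1-alpha,25-dihydroxyvitamin D3. CellTiter-Glo luminescence, 30 min, room temperature.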

[10] = qHTS assay to identify small molecule agonists of the NFkB signaling pathway (AID 1159509; active = well fitted curve in the direction sought with a large enough effect in the signal ratio in the repeat runs, not every such curve was filed as active; the % refers to the signal ratio; also: series mostly up to about 61 µM)
Summary of the method: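 ME-180 NFkB-bla, 2,000 cells/well, overnight plating; cpd pinned in DMSO, 5 h 37 C; B/G FRET substrate 1.5 h RT; ex 405, em 460/530 nm.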

[11] = qHTS assay to identify small molecule agonists of the NFkB signaling pathway - cell viability counter screen (AID 1159515; calls by dose curve; also: series mostly up to about 61 µM; nearly all actives have a fitted effect of over 55% in size)
Summary of the method: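 NFkB-bla ME-180 cells, 2,000/well, were plated overnight at 37 C, 5% CO2, then exposed to compounds in DMSO for 5 hr. After the bla FRET read, CellTiter-Glo was added to the same wells; luminescence was read after 30 min at room temperature.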

[12] = qHTS assay to identify small molecule agonists of the endoplasmic reticulum stress response signaling pathway (AID 1159516; active = well fitted activation curve with a large enough effect in the signal ratio in the repeat runs, not every such curve was filed as active; the % refers to the signal ratio)
Summary of the method: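 CellSensor ESRE-bla HeLa cells, carrying a beta-lactamase reporter driven by the ER stress response element, were plated overnight and exposed to compounds for 5 hr at 37 C. Reporter activity was read as FRET substrate fluorescence after 2 hr at room temperature.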

[13] = qHTS assay to identify small molecule agonists of the endoplasmic reticulum stress response signaling pathway - cell viability counter screen (AID 1159517; calls by dose curve)
Summary of the method: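 HeLa cells carrying an ESRE-driven beta-lactamase reporter receive compound for 5 hr at 37 C. Cell viability is then gauged with CellTiter-Glo by luminescence, 30 min at room temperature.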

[14] = qHTS assay to identify small molecule antagonists of the retinoid-related orphan receptor gamma (ROR-gamma) signaling pathway - cell viability counter screen (AID 1159520); also: nearly all actives have a fitted effect of over 50% in size
Summary of the method: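 Cytotoxicity was read from cellular ATP (CellTiter-Glo luminescence) after 16 hr at 37 C with 1 uM doxycycline induction. The inducer was added 2 hr after compound transfer to Tet-on ROR gamma CHO cells.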

[15] = qHTS assay to identify small molecule agonists of the AP-1 signaling pathway - cell viability counter screen (AID 1159525; calls by dose curve; also: nearly all actives have a fitted effect of over 55% in size)
Summary of the method: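 Luminescent ATP readout (Cell Titer Glo, 30 min RT), normalised to DMSO and tetra n-octyl ammonium bromide controls. Cells were ME-180 AP-1-bla in 0.5% dialyzed FBS Opti-MEM, with a 5 h, 37 °C compound exposure.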

[16] = qHTS assay to identify small molecule agonists of the AP-1 signaling pathway (AID 1159526; calls by dose curve)
[17] = target: Vitamin D3 receptor (Homo sapiens) (UniProt P11473); test: qHTS assay to identify small molecule antagonists of the vitamin D receptor (VDR) signaling pathway (AID 743223; active = well fitted inhibition curve with a large enough effect in the signal ratio in the repeat runs, not every such curve was filed as active; the % refers to the signal ratio)
Summary of the method: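 Beta-lactamase reporter read-out: FRET substrate fluorescence after 2 h at room temperature, following 16 h exposure of VDR-bla cells to test compound plus 3 nM (final) 1alpha,25-dihydroxyvitamin D3 agonist at 37C.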

[18] = target: Bile acid receptor (Homo sapiens) (UniProt Q96RI1); test: qHTS assay to identify small molecule agonists of the farnesoid-X-receptor (FXR) signaling pathway (AID 743220; active = well fitted activation curve with a large enough effect in the signal ratio in the repeat runs, not every such curve was filed as active; the % refers to the signal ratio)
Summary of the method: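 Beta-lactamase reporter under UAS control in GeneBLAzer FXR HEK 293T cells (5000/well) measured with LiveBLAzer FRET substrate after 2 h at room temperature. Compound exposure lasted 16 h at 37C.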

[19] = target: Bile acid receptor (Homo sapiens) (UniProt Q96RI1); test: qHTS assay to identify small molecule antagonists of the farnesoid-X-receptor (FXR) signaling pathway (AID 743217; active = well fitted inhibition curve with a large enough effect in the signal ratio in the repeat runs, not every such curve was filed as active; the % refers to the signal ratio)
Summary of the method: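 FXR-UAS-bla HEK 293T cells pre-incubated 5 h at 37 °C, then exposed to compounds with chenodeoxycholic acid (50 uM final) for 16 h at 37 °C. Beta-lactamase reporter read by LiveBLAzer B/G FRET substrate fluorescence after 2 h at room temperature.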

Measured: Potency

Chain of Vitamin D3 receptor (Homo sapiens) (P11473 whole entry, looked up): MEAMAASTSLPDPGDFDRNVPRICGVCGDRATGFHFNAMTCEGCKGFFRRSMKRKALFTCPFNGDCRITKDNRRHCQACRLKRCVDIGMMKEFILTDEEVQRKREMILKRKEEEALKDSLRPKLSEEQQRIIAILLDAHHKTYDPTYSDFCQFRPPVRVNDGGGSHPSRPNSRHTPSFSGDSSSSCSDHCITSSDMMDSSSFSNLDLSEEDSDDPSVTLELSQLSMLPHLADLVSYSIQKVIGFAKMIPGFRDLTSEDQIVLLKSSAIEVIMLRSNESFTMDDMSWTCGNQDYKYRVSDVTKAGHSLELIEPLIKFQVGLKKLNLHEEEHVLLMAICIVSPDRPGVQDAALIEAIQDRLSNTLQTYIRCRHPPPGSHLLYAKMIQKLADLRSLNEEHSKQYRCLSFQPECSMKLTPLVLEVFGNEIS
Chain of Bile acid receptor (Homo sapiens) (Q96RI1 whole entry, looked up): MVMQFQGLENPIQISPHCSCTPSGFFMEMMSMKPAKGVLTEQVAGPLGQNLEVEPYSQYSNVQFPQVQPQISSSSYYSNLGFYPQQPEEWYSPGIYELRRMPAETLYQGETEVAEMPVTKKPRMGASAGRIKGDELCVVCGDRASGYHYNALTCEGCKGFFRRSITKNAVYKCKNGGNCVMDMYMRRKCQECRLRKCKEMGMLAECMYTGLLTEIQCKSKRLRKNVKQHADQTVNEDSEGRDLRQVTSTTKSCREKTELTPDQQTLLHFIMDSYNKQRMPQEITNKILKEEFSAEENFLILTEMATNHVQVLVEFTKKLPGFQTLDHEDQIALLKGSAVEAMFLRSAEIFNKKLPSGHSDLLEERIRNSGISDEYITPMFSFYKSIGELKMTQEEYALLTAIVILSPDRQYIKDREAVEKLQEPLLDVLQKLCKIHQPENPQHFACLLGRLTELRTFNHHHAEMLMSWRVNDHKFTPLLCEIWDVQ
Chain of Peroxisome proliferator-activated receptor delta (Homo sapiens) (Q03181 whole entry, looked up): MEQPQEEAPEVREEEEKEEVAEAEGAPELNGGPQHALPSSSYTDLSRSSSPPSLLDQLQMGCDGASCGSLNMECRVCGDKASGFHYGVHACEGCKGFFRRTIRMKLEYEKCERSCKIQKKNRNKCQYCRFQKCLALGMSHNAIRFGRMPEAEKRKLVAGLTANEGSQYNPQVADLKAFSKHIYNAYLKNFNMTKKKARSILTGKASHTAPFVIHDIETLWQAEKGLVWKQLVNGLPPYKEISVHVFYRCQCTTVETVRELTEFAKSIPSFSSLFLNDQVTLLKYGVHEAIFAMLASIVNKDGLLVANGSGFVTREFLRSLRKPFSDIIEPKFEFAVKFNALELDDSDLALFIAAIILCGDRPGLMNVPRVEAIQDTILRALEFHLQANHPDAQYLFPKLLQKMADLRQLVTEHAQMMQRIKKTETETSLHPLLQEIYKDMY

CCOC(=O)OCC
inactive: [1] | [2] | [3] | [4] | [5] | [6] | [7] | [8] | [9] | [10] | [11] | [12] | [13] | [14] | [15] | [16]

Brc1cc(-c2ccc(Br)c(Br)c2Br)cc(Br)c1Br
inactive: [1] | [2] | [3] | [4] | [6] | [7] | [17] | [8] | [9] | [10] | [11] | [12] | [13] | [14] | [15] | [16]

CCCCCCCCCOC(C)=O
inactive: [1] | [2] | [3] | [4] | [5] | [18] | [6] | [7] | [17] | [8] | [9] | [10] | [11] | [12] | [13] | [14] | [15] | [16]

CC(=O)Nc1ccccc1C
inactive: [1] | [2] | [3] | [4] | [5] | [6] | [7] | [10] | [11] | [12] | [13] | [14] | [15] | [16]

CC(Cl)C(Cl)Cl (stereo unspecified)
inactive: [1] | [2] | [3] | [4] | [5] | [6] | [17] | [8] | [9] | [10] | [11] | [12] | [13] | [14] | [15] | [16]

CCn1cc(C(=O)O)c(=O)c2cc(F)c(N3CCNCC3)nc21
inactive: [1] | [2] | [3] | [4] | [5] | [6] | [7] | [17] | [8] | [9] | [10] | [11] | [12] | [13] | [14] | [15] | [16]

C=CCOC(=O)/C=C\C(=O)OCC=C
inactive: [1] | [2] | [3] | [4] | [19] | [5] | [18] | [6] | [7] | [8] | [9] | [10] | [11] | [12] | [13] | [14] | [15] | [16]

CCC(C)(C)C1CCC(O)CC1 (stereo unspecified)
inactive: [1] | [2] | [3] | [4] | [5] | [6] | [7] | [8] | [9] | [10] | [11] | [12] | [13] | [14] | [15] | [16]

O=S1OCCO1
inactive: [1] | [3] | [5] | [6] | [7] | [17] | [8] | [9] | [10] | [11] | [12] | [13] | [14] | [15] | [16]

O=C(O)c1c(O)c(-c2ccccc2)nc2ccccc12
inactive: [1] | [2] | [3] | [18] | [6] | [17] | [8] | [9] | [10] | [11] | [12] | [13] | [14] | [15] | [16]

CCOC(=O)[C@@H](C)Oc1ccc(Oc2nc3ccc(Cl)cc3o2)cc1
inactive: [1] | [3] | [18] | [6] | [7] | [17] | [8] | [9] | [10] | [11] | [12] | [13] | [14] | [15] | [16]

CCOC(=O)/C=C/C(=O)O
inactive: [1] | [2] | [3] | [7] | [17] | [8] | [10] | [11] | [12] | [13] | [14] | [15] | [16]

O=C(O)C(Cc1cc(I)c(O)c(I)c1)c1ccccc1 (stereo unspecified)
inactive: [1] | [2] | [3] | [5] | [6] | [8] | [9] | [10] | [11] | [12] | [13] | [14] | [15] | [16]

CN1Cc2cc(C(=O)N3CCC(C4CCNCC4)CC3)ccc2N[C@@H](CC(=O)O)C1=O
inactive: [1] | [2] | [3] | [5] | [6] | [8] | [9] | [10] | [11] | [12] | [13] | [14] | [15] | [16]

CCC1(C)CC(=O)NC1=O (stereo unspecified)
inactive: [1] | [2] | [3] | [5] | [6] | [8] | [9] | [10] | [11] | [12] | [13] | [14] | [15] | [16]

CN1CCCN=C1/C=C/c1cccs1
inactive: [1] | [2] | [3] | [5] | [6] | [17] | [8] | [9] | [10] | [11] | [12] | [13] | [14] | [15] | [16]

COC(OC)(C(=O)c1ccccc1)c1ccccc1
inactive: [1] | [2] | [3] | [5] | [6] | [17] | [8] | [9] | [10] | [11] | [12] | [13] | [14] | [15] | [16]
